Data: PubChem BioAssay AID624352 (Sanford-Burnham Center for Chemical Genomics, 2012)
Out of some 360,000 compounds screened, about 2,600 (0.72%) were called active. This excerpt belongs to a sample that is enriched for actives. A number with no mark means an inactive call.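 Rule for the calls: active = inhibition of the luminescence signal of 40% or more relative to plate controls, in a single-dose primary screen at 18.75 µM; inactive = the rest.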

Experiment: blockers of HIF-2a driven luciferase – luminescence, 786-0 RCC cells, primary screen (AID 624352)
Details: 786-0 RCC cells HIF-2a reporter, overnight, at 18.8 µM, stronger effect = higher value

Row | SMILES | inhibition
1 | c1ccc2sc(C3CCCNC3)nc2c1 (stereo not given) | -94.5%
2 | Cc1ccc(P(=S)(c2ccc(C)o2)N2CCOCC2)o1 | -0.609%
3 | CC=C(C)C(=O)OC1CCN2CC=C(COC(=O)C(O)(C(C)OC)C(C)(C)O)C12 (stereo not given) | 3.51%
4 | CCC(C)(O)C(=O)OC1C(=O)OC2CC3C(C)=CC(=O)C(O)C3(C)C3C4(O)OCC23C1C(C)C4O (stereo not given) | 66.3% (active)
5 | C[C@]12CC[C@H](O)C[C@H]1CC[C@@H]1C2CC[C@]2(C)[C@@H](C3=CC(=O)OC3)[C@@H](O)C[C@]12O (stereo not given in full) | 33.4%
6 | CC1([N+](=O)[O-])COP(=O)(Nc2ccc(F)cc2)OC1 (stereo not given) | 17.4%
7 | CC(=CCOc1ccc2ccc(=O)oc2c1)C1=CC(=O)C(C)(C)O1 | 65.2% (active)
8 | Cc1nn(-c2ccccc2)c(C)c1NC(=O)COC(=O)Cc1ccccc1 | 8.24%
9 | COC(=O)C[C@H]1CC[C@H]2NC[C@@H](O)COC[C@@H]2O1 | 10.3%
10 | O=c1[nH]c(=O)n(-c2ccc(F)cc2)c(O)c1C=NCCN1CCCCC1 | 24.6%
11 | CN1CCN(Cc2ccccc2C(F)(F)F)CC1 | 9.38%
12 | COC1C(O)C(C)OC(OC2CCC3(C=O)C(CCC4C3CCC3(C)C(C5=CC(=O)OC5)CCC43O)C2)C1O (stereo not given) | 82.4% (active)
13 | CCOC(=O)[C@]12Cc3ccccc3[C@H]1N(C1CCCCC1)C(=O)c1cc(OC)ccc12 | 81.9% (active)
14 | CCOC(=O)[C@]12Cc3cc(OC)ccc3[C@H]1N(C(C)C)C(=O)c1ccccc12 | 24.5%
15 | O=P(OC1=CCCCC1)(c1ccccc1)c1ccccc1 | 12.4%
16 | Cc1ccc(C(C)C)c(OCC(=O)N2CCN(CC(=O)N3CCOCC3)CC2)c1 | -3.94%
17 | Cc1nc2ccccn2c1P(=S)(N1CCCCC1)N1CCCCC1 | 18.1%
18 | C[C@]12CC[C@H](O)CC1=C([N+](=O)[O-])CC1C2CC[C@@]2(C)C1CC[C@@H]2O (stereo not given in full) | -4.21%

Row | SMILES | inhibition
19 | Cc1nc2nc(C)c(CCC(=O)N3CCC4(CC3)OCCO4)c(C)n2n1 | -0.723%
20 | CCOC(=O)C1CN(C)CCC1=O (stereo not given) | 12.2%
21 | COC(=O)C1=C(c2cc3ccccc3s2)C[C@@H]2CC[C@H]1N2C(=O)NC(C)C | 6.19%
22 | CC[C@H]1CC2CN3CCc4c([nH]c5ccccc45)C(C(=O)OC)(C2)C13 (stereo not given in full) | 20.3%
23 | COc1ccc(CCn2c(O)c(C=NCCCn3ccnc3)c(=O)[nH]c2=O)cc1OC | 11.2%
24 | CC(=O)OC1C2(CC3N4C(=O)C5(CO)SSC4(CC31O)C(=O)N5C)OC(C)C(C)(C)C2=O (stereo not given) | 91.3% (active)
25 | NC(=O)Nc1cccc(C(F)(F)F)c1 | 1.29%
26 | CC(Cc1cccs1)NCc1ccc(Cl)cc1 (stereo not given) | -5.05%
27 | COc1ccc(Br)cc1CNCCc1cccc(Cl)c1 | 7.99%
28 | COC(=O)CN(CCCl)P1(=O)OCCCN1CCCl (stereo not given) | 6.36%
29 | CN(C)CC1Oc2ccccc2OC1(O)c1ccccc1 (stereo not given) | 55.3% (active)
30 | COc1cc(OC)cc(C2(C#N)CCN(C)CC2)c1 | 13.2%
31 | Cc1cccc(-n2c(O)c(/C=N/N3CCOCC3)c(=O)[nH]c2=S)c1 | 19.1%
32 | CCCCCCCCCCCCn1ccc(=N)cc1 | 51.2% (active)
33 | CC(C)c1c(CN(C)C(C)Cc2ccccc2)n(C)n(-c2ccccc2)c1=O (stereo not given) | 17.5%
34 | O=C1NC(=O)C(Cc2ccccc2)C(=O)N1 | 0.735%
35 | O=c1c2ccccc2nc(CBr)n1-c1ccc(Cl)cc1 | -7.93%
